Assay outcomes: PubChem BioAssay, several laboratories
DAX1 inh-1: blocks DAX1 repression of SF-1 activated StAR promoter; HEK293T StAR-luciferase reporter, SF-1/DAX-1 repression relief; inhibition, % at 6.8 µM; hit rate 1.1% among 370,000;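 active = inhibition above the mean over all tested compounds plus 3 SD, cut at about 3.6% in these data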;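 note: higher inhibition means more luminescence from relief of DAX-1 repression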
hgDAF-12 ag: agonists of H. glycines DAF-12 nuclear receptor; HEK293 GAL4-hgDAF12 UAS-luciferase reporter, agonist luminescence; normalized to butyrate control; activation, % at 6.8 µM; hit rate 1.8% among 370,000; AID 687014;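 active = activation above a cutoff set at the mean of all screened compounds plus 3 SD, cut at about 10% in these data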
DAX1 inh-2: inhibits human nuclear receptor DAX1. inhibition, % at 6.75 µM. hit rate 0.99% among 340,000. HEK293 Gal4-DAX1 luciferase reporter, luminescence;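 active = inhibition above the mean over all tested compounds plus 3 SD, cut at about 4.2% in these data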;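 note: inhibition shows as a rise in luminescence from relieved DAX1 repression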
Target sequence (P51843 207-470 limits assumed): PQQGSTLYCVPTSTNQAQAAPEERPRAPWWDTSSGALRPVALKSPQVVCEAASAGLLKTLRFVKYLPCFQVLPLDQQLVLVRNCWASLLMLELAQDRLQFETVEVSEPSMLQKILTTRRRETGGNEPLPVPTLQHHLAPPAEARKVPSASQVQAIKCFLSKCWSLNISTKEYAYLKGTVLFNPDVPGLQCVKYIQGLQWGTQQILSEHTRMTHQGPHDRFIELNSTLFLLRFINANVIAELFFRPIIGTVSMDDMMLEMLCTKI
hcDAF12 agonist: H. contortus DAF-12 activation, primary screen; HEK293 hcDAF-12 lit1-tk-luc reporter, luminescence; 0% DMSO, 100% Δ7-dafachronic acid; activation, % at 6.8 µM; hit rate 1.4% among 370,000; AID 652067;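 active = activation above the mean of all tested compounds plus 3 SD, cut at about 5.5% in these data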
NR1D1 modulator: Rev-erb alpha (human) modulation | Rev-erbα–FITC-DNA binding, fluorescence polarization, 90 min | activity, % at 10 µM | hit rate 0.79% among 370,000 | P20393;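 active = activity above about 14%, limit read from the data; passing the limit was not always enough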
ssDAF-12 act: activators of S. stercoralis DAF-12 nuclear receptor; HEK293 ssDAF-12/GRIP1 lit1-tk-luc reporter, luminescence; % of 3 µM dafachronic acid response; activation, % at 6.8 µM; hit rate 1% among 370,000;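 active = activation above the mean over all tested compounds plus 3 SD, cut at about 0.9% in these data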
Each line names hits and unclear results; the compound was inactive in the other large screens. Most compounds without a hit are left out; they make up all but 4.8% or so of the library.

COc1cccc(C2NC(=O)c3sc(=S)n(-c4ccccc4)c3N2)c1 (stereo not given)	none
CCOC(=O)C1=CCC(c2ccc([N+](=O)[O-])cc2)N(S(=O)(=O)c2ccc(C)cc2)C1 (stereo not given)	none (no result: DAX1 inh-2)
Cc1cnc(CN2CCc3c([nH]c4ccccc34)C2C2CCCCC2)[nH]1 (stereo not given)	none
COCc1cc(=O)n2[nH]c(C)c(-c3ccc(Cl)cc3)c2n1	hgDAF-12 ag 12.9
NC(=O)N/N=C/c1sc(N2CCCCC2)nc1-c1cccs1	hgDAF-12 ag 12
Cc1ccc(/C=N\NC(=O)COc2ccc(C)cc2[N+](=O)[O-])cc1	DAX1 inh-2 7.0
Cc1ccc(Cn2cc(COC(=O)Nc3ccc(F)cc3)nn2)cc1	none (no result: DAX1 inh-2)
Cc1occc1C(=O)Nc1cc(C(F)(F)F)ccc1Cl	DAX1 inh-2 4.6
CCCCOCC1CN(CCCC)S(=O)(=O)c2c(NCc3cc(OC)c(OC)c(OC)c3)cccc2O1 (stereo not given)	none (no result: DAX1 inh-2)
Cc1ccc(NCc2nnc(SCC(N)=O)n2CC2CCCO2)c(C)c1 (stereo not given)	DAX1 inh-2 5.5
O=C(c1ccccc1)N1CCC2CCN(CCc3ccccc3)CC21 (stereo not given)	none (no result: DAX1 inh-2)
CCCCn1nnc(N(C(=O)c2cccs2)C(=O)c2cccs2)n1	DAX1 inh-2 5.7
CCOc1ccccc1CN1CCN(Cc2ccc3cc(F)ccc3n2)CC1CCO (stereo not given)	DAX1 inh-2 5.4
CC(C)[C@@H]1CC[C@@H](C)C[C@H]1OC[B-](F)(F)F	none (no result: DAX1 inh-2)
Cc1cc(C(=O)Nc2nc3c(s2)CCCC3)cs1	hcDAF12 agonist 6.0
COC(=O)[C@]12C[C@H](CC(=O)N3CCSCC3)C(=O)N(Cc3ccccc3)C1=C[C@H](C(C)C)O[C@@H]2C1CC1	none (no result: DAX1 inh-2)
CC(=O)c1ccc(-c2nc3ccccc3n2C)o1	hgDAF-12 ag 11
O=C(COc1ccccc1F)Nc1ccc2c(c1)CCC2	DAX1 inh-1 3.7, hgDAF-12 ag 15
Cc1cccn2c(=O)c(/C=C(\C#N)S(=O)(=O)c3ccccc3)c(Oc3ccc(Cl)cc3)nc12	none
Cc1ccc2nc(SCC(=O)c3ccc4c(c3)NC(=O)CO4)[nH]c2c1	hgDAF-12 ag 11
Cc1cccc(C)c1N=C1NN=C(c2ccccc2F)CS1	none
O=S1(=O)CC2c3ccccc3CN2CN1Cc1ccc(F)cc1 (stereo not given)	none (no result: DAX1 inh-2)
CCCCOc1ccc(C(=O)N/C(=C\c2ccc(OC)cc2)C(=O)OCc2ccco2)cc1	none
COC(=O)[C@@]12CCCCC3=C1N(CCC3)C(=O)[C@H]2CC(=O)NCc1cccc(C(F)(F)F)c1	none (no result: DAX1 inh-2)
COC(=O)c1c(-c2ccc(OC)cc2)c2c(c3c4cc(OC)ccc4n(S(=O)(=O)c4ccc(C)cc4)c13)C(=O)N(C)C2	none (no result: DAX1 inh-2)
CCn1c(=O)n(CC(=O)N2CCCC2)c(=O)c2ccccc21	none (no result: DAX1 inh-2)
COC(=O)Cn1cnc2c(NC(=O)c3ccccc3)ncnc21	none (no result: DAX1 inh-2)
Cc1ccc(/C=N/Nc2ccc(C(=O)O)cc2)s1	none
COc1ccc(Cc2c(-c3ccc(F)cc3)nc3c4ccccc4ccn23)c(C)c1	hcDAF12 agonist 6.0 (no result: DAX1 inh-2)
Cc1cc(C)cc(Nc2nc3ccc(C)cc3n3cnnc23)c1	none
Nc1ccc2nc(Cc3ccccc3)[nH]c2c1	DAX1 inh-2 4.6
OCCCNc1ncnc2c1ncn2[C@H]1CN(Cc2ccc3c(c2)OCO3)C[C@@H](CO)O1	hcDAF12 agonist 6.3 (no result: DAX1 inh-2)
Cc1cc(/C=C2\SC(=S)NC2=O)c(C)n1-c1cccc(O)c1	DAX1 inh-2 5.3
Cc1ccc(S(=O)(=O)N2c3ccc(F)cc3C[C@H]2CSc2ccccc2)cc1	none (no result: DAX1 inh-1, DAX1 inh-2)
O=C(c1ccccc1)n1ccc2ccc(-c3ccc4ccn(Cc5ccccc5)c4c3)cc21	hgDAF-12 ag 11 (no result: DAX1 inh-2)
CN(C)C(CNC(=O)CCc1nc2ccccc2s1)c1ccccc1 (stereo not given)	DAX1 inh-2 5.5
Cc1ccc(Cc2c(-c3ccccc3)nc3ccc(Br)cn23)cc1	none
c1coc(CSc2ncnc3c2oc2ccccc23)c1	DAX1 inh-2 5.7
O=C(Nc1nc2c(s1)CCCC2)c1ccc(N2C(=O)CCC2=O)cc1	DAX1 inh-1 4.2
CCCC1CCC2(CC1)CCC2OC(=S)NCc1ccc(Cl)cc1 (stereo not given)	none (no result: DAX1 inh-1, DAX1 inh-2)
COc1ccc(-c2csc(C)n2)cc1OC	none
O=C(Nc1ccccc1)SC1CCCCC1	hgDAF-12 ag 12
CN1C2=C(C#N)C(c3ccccc3)(C(F)(F)F)NC(=O)N2c2ccccc21 (stereo not given)	none
O=C(CCn1c(=S)oc2ccccc21)NC1CCCCC1	ssDAF-12 act 5.3
Cc1ccc(OCC(=O)Nc2ccccc2[N+](=O)[O-])c(Br)c1	ssDAF-12 act 1.0
COc1cc(S(N)(=O)=O)c(OC)cc1N	none
CCCc1nnc(SCC(=O)N(CC)CC)n1CC1CCCO1 (stereo not given)	DAX1 inh-2 5.5
CCn1c(=O)c2cc(C(=O)NCC(OC)OC)sc2c2ccccc21	DAX1 inh-2 6.2
O=C(Nc1nc(-c2ccccc2)c(-c2ccccc2)s1)c1ccc(S(=O)(=O)N2CCCCC2)cc1	none
CN(C(=O)CNC(=O)c1ccccc1OCC(=O)Nc1ccc(I)cc1)c1ccccc1	none (no result: DAX1 inh-2)
CN(Cc1nc2ccccc2c(=O)[nH]1)C(=O)c1cccc(S(=O)(=O)N2CCCC2)c1	DAX1 inh-1 3.7
Nc1nc(SCc2ccccn2)c2ncn(C3CCCC3)c2n1	hgDAF-12 ag 11
CCC(=O)O[C@H]1CCC2C3CCc4cc(O)ccc4C3CC[C@@]21C (stereo not given in full)	none (no result: DAX1 inh-1, hgDAF-12 ag, DAX1 inh-2, hcDAF12 agonist, ssDAF-12 act)
CCOC(=O)N1CCN(C(=O)C[C@H]2C[C@@]3(C(=O)OC)C(=C[C@H](C(C)C)O[C@@H]3C3CC3)N(Cc3ccc(Cl)cc3Cl)C2=O)CC1	none (no result: DAX1 inh-2)
O=C1COc2ccc(C(=O)COC(=O)c3ccc4ccccc4n3)cc2N1	ssDAF-12 act 0.9
O=C(N/N=C\c1ccccc1)c1ccccc1-n1cccc1	ssDAF-12 act 1.2
CCOc1cc(/C=C2/SC(=S)N(CC(=O)O)C2=O)ccc1OC(=O)c1cccs1	DAX1 inh-2 5.2
COCCn1c(C)cc(C(=O)COC(=O)c2ccc(Br)o2)c1C	DAX1 inh-2 5.4
Cc1cc(C)cc(C(=O)Nc2cccnc2Cl)c1	none
O=C(NCCc1ccccc1)c1ccc(Cl)c([N+](=O)[O-])c1	none
O=[N+]([O-])c1cncc2[nH]cnc12	none (no result: DAX1 inh-2)
C=CCN1[C@H](C)COc2cccc(N3CCCC3)c2S1(=O)=O	none (no result: DAX1 inh-2)
CC(=O)c1ccc(NC(=O)C[n+]2ccccc2)cc1	none
COCCn1c(SCC(=O)N2CC(=O)Nc3ccccc32)nc2ccccc21	hcDAF12 agonist 5.8
